About 79,000 compounds went through this panel and 15% of them were active in at least one assay; those are over-represented in the sample as a whole. A number with no mark means an inactive call. Active and inactive are the calls of the source. No stated cut-off is given here; in the data, active means growth inhibition above about 70%; inactive means the rest.
Key:
[1] = NCI Yeast Anticancer Drug Screen. Data for the rad50 strain (AID 155);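 further: 0% = growth of vehicle-only cultures of the same strain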; settings: S. cerevisiae rad50 strain growth inhibition; at 50.0 µM; hits give high values
How it was run: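 Growth of the mutant yeast was measured after compound exposure and referenced to vehicle-treated cultures.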

[2] = NCI Yeast Anticancer Drug Screen. Data for the mec2-1 strain (AID 157); settings: S. cerevisiae mec2-1 strain, at 50.0 µM, hits give high values
How it was run: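 Compounds were applied to mec2-1 yeast cells. Their growth was then compared with that of vehicle-treated cultures to give growth inhibition.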

[3] = NCI Yeast Anticancer Drug Screen. Data for the sgs1 mgt1 strain (AID 161);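 further: 0% = growth of cultures given vehicle only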; settings: S. cerevisiae sgs1 mgt1 strain, at 50.0 µM, hits give high values
How it was run: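 Yeast cells carrying a defined DNA-repair defect were exposed to test compounds. Growth inhibition was measured relative to vehicle-treated controls.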

[4] = NCI Yeast Anticancer Drug Screen. Data for the cln2 rad14 strain (AID 165);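 further: 0% = growth equal to vehicle treated cultures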; settings: S. cerevisiae cln2 rad14 strain, at 50.0 µM, hits give high values
How it was run: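 Strain: cln2 rad14 yeast, altered in cell cycle control and DNA damage repair. Read-out: growth inhibition vs vehicle.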

[5] = NCI Yeast Anticancer Drug Screen. Data for the bub3 strain (AID 167); settings: S. cerevisiae bub3 mutant strain, at 50.0 µM, hits give high values
How it was run: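 Whole-cell yeast assay. The mutant strain was incubated with compounds, and growth inhibition was determined by comparison with vehicle-treated cells.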

[6] = NCI Yeast Anticancer Drug Screen. Data for the mlh1 rad18 strain (AID 175); settings: S. cerevisiae mlh1 rad18 strain growth inhibition; at 50.0 µM; hits give high values
How it was run: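 A repair-deficient yeast strain is exposed to test compound, and growth is scored relative to vehicle-treated controls.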

Row | Compound | growth inhibition [1] | growth inhibition [2] | growth inhibition [3] | growth inhibition [4] | growth inhibition [5] | growth inhibition [6]
1 | O=C1c2ccccc2C(C2N=Nc3ccccc32)c2ccccc21 (stereo unspecified) | 7.1% | 5.15% | 15.6% | 26.1% | 3.8% | 6.2%
2 | COc1cc(N=Nc2c[nH]c3ccccc23)c(OC)cc1N=Nc1ccc([N+](=O)[O-])cc1 | 26.3% | 16.8% | 0.6% | -22% | 13.7% | 34.8%
3 | C/C=C/c1nc2ccccc2[nH]1 | -11.2% | -2.45% | -3% | -2.45% | -6.45% | -0.95%
4 | C=C1[C@H](OCC(C)C)[C@@H](OC(=O)C(C)CC)[C@@H](O)C(C)(C)/C=C/[C@H](C)C(=O)[C@@]2(O)C[C@H](C)[C@H](O)[C@@H]2[C@H]1OC(=O)C(C)CC (stereo partly specified) | 47% | 46.6% | 75.2% (active) | 69.3% | 73.7% (active) | 58.1%
5 | Clc1ccc(N=C(Oc2ccc(Cl)cc2)c2ccccc2)cc1 | 4.95% | 7.35% | -4.85% | -12.4% | 0.25% | 3.6%
6 | COC1OC(CI)C(OC(=O)c2ccccc2)C(OC(=O)c2ccccc2)C1OC(=O)c1ccccc1 (stereo unspecified) | 10.8% | 21.4% | 10.2% | 15.2% | 36.1% | 33.5%
7 | COC(=O)c1ccc(OC(=O)Nc2ccc(SC)cc2)cc1 | 3.2% | 40.5% | 25.4% | -3.4% | 34.2% | 11.7%
8 | CCC(Cl)COP(=O)(OCC(Cl)CC)O/C(C)=C(/C)P(=O)(OCC(Cl)CC)OCC(Cl)CC (stereo unspecified) | 32.9% | 29.6% | 42.4% | 47.1% | 8.6% | 69%
9 | CC1(C)OC2OC(COC(=O)c3ccccc3)C(N3C(=O)c4ccccc4C3=O)C2O1 (stereo unspecified) | 58.2% | 9% | 64.1% | 30.1% | 40.4% | 49%
10 | COC(=O)/C(C#N)=C/c1cccnc1 | -10.1% | -7.65% | 6% | -61.1% | -5.45% | -15.7%
11 | CC1(C)OC2C(CO)OC(n3ccc(N)nc3=O)C2O1 (stereo unspecified) | -33% | -12% | 2.15% | -29.9% | 10.6% | -1.75%
12 | CN(C)CCCn1c(=O)nc2n(-c3ccccc3)c3ccccc3nc-2c1=O | 9.3% | 4.5% | -10.4% | 8.75% | 2.35% | -44.5%
13 | N/C(=N\N=C\c1c[nH]c2cc(C(F)(F)F)ccc2c1=O)NO | -10.9% | -7.45% | 28.4% | 11.1% | 2.9% | 2.25%
14 | C=C(CN(C)C)C1(c2ccccc2)CC2(CCCC2)C(=O)O1 (stereo unspecified) | 24.2% | 12% | 13.3% | -4.75% | 11.9% | 25.5%
15 | CCc1nc(N)nc(N)c1-c1ccc2c(c1)nnn2CCc1ccccc1 | 11.2% | 0.1% | 3.6% | 10.7% | 5.05% | 16.1%
16 | COc1ccc2c(c1)C/C(=C\c1ccc(O)c(OC)c1)C2=O | -46.5% | -14% | -33.5% | -9.9% | 7.8% | -10.1%
17 | COc1c(CCl)cc(-c2sc3ccccc3c(=O)c2CCl)cc1CCl | -7.25% | -7.3% | 1.1% | 2.85% | -1.8% | 1.85%
18 | CC(=O)OCC(OC(C)=O)C(OC(C)=O)C(/C=C/N=[N+]([O-])c1ccccc1)OC(C)=O (stereo unspecified) | 49% | 31.5% | 45.5% | 42.6% | 48.6% | 44.9%
19 | CC(=O)Nc1ccc(-c2nnc(SCC(=O)Nc3ccccc3)o2)cc1 | 2.3% | 6.8% | -4.95% | -1.8% | -14.6% | -8.55%
20 | COc1ccc(NC(=O)CC(=O)N2N=C(N(c3ccccc3)c3ccccc3)CC2c2ccccc2)cc1 (stereo unspecified) | 4.75% | 2.05% | 12.2% | 26.3% | 17.6% | -29.8%
21 | O=C(NC(Cc1ccccc1)P(=O)(O)c1ccccc1)OCc1ccccc1 (stereo unspecified) | -8.45% | -30.5% | -30.2% | 15.7% | 2.3% | -12%

Row | Compound | growth inhibition [1] | growth inhibition [2] | growth inhibition [3] | growth inhibition [4] | growth inhibition [5] | growth inhibition [6]
22 | NC(=S)Nc1c(Cl)cc(Cl)cc1Cl | 44% | -8.9% | 33.4% | 8.6% | 17.3% | 12.3%
23 | O=C(Nc1ccccc1)c1ccc2ccccc2n1 | -12.7% | -31% | -22.1% | -10.1% | 10.6% | 6.75%
24 | CCCc1cc(=O)oc2c3c(cc(OC(C)C)c12)O[C@H](C)[C@H](C)[C@@H]3O | 3.55% | 0.15% | -10.8% | -1.45% | -7.6% | 18.8%
25 | O=[N+]([O-])c1cc(O)ccc1O | 5.4% | 5.45% | 0% | -10.7% | -1% | 12%
26 | CNC(=O)OCc1c(COC(=O)NC)c(C)n(-c2ccc(F)cc2)c1C | 30.1% | 14.8% | 4.55% | 0.5% | 50.3% | -12.2%
27 | Cc1cccc2c(SCCCCCCSc3c4ccccc4nc4c(C)cccc34)c3ccccc3nc12 | -2.25% | -8.1% | -26.7% | -21.5% | -2.7% | 7.05%
28 | N#C[C@H](c1nc2ccccc2[nH]1)c1nc2ccccc2nc1Cl | 5.5% | 2.5% | 21.9% | 12.8% | 15.3% | 12.7%
29 | CCN(Cc1ccccc1)c1ccccc1C | 12% | -6.85% | 10.8% | 0% | 7.65% | 1.45%
30 | c1ccc(CCC2OCC(c3ccccc3)O2)cc1 (stereo unspecified) | -21.9% | 18.6% | -3.2% | -35.9% | 58.8% | -2.05%
31 | CN(C)CCSC(=Nc1ccccc1)N1CCCCC1 | -32.8% | 1.7% | -9.5% | 30.9% | 8.15% | -9.6%
32 | COc1ccc2c(c1)C(=O)[C@@](Nc1ccc(C=O)cc1)(OC)[C@@](OC)(c1ccc([N+](=O)[O-])cc1)O2 | 9.3% | -3.05% | 29.9% | 2.3% | -9.45% | 12.4%
33 | O=[N+]([O-])c1ccc2nc(C(F)(F)F)cc(Cl)c2c1 | 7.35% | 5.3% | 2% | -66.9% | -1.1% | -9.75%
34 | CCN1CCCC(Nc2cc(C)nc(/N=C(\N)Nc3ccc(Cl)c(Cl)c3)n2)C1 (stereo unspecified) | 97.2% (active) | 98% (active) | 98.4% (active) | 87.3% (active) | 96.1% (active) | 98% (active)
35 | CCCNC1=C(OC)C(=O)C(NCCC)=C(OC)C1=O | -0.3% | 6.8% | 9.15% | -47.5% | 2% | -9.15%
36 | O=[N+]([O-])C1C2C=CC(C2)[C@H]1c1ccco1 (stereo partly specified) | -7.85% | -15.2% | -24.7% | 20.2% | -14.8% | -4.95%
37 | COC(=O)C1(C)CCCC2(C)C1CCC1(O)C2CC2OC2(C(C)C)C1O (stereo unspecified) | -2.65% | -21.4% | -0.9% | -31.4% | -13.2% | 3.45%
38 | N#CC(C(=N/O)/C(=N\O)C(C#N)c1ccccc1)c1ccccc1 (stereo unspecified) | -3.35% | -11.1% | 2.55% | -4% | -5.75% | 25.1%
39 | N#C/C(=C\c1ccc2c(c1)OCO2)C(=O)N/N=C/c1ccc2c(c1)OCO2 | 4.6% | 17.3% | 5.4% | -13.7% | -0.1% | 2.95%
40 | C=CC(C)C(C)C (stereo unspecified) | 3.15% | 0.4% | -7.55% | 4.3% | 8.65% | -4.8%
41 | CC(C)N(CCC#N)C(=S)Nc1cccc2ccccc12 | 17.1% | 10.1% | 19.6% | 14.9% | 12.2% | -8.2%

— PubChem BioAssay (NCI)
